Anthrax LF inh2 – anthrax lethal factor protease inhibition | P15917 | multiplex microsphere protease cleavage assay, LF | inhibition, % at 10 µM | actives 0.12% (n = 360,000) | AID 588501
Autofluor counter – compound fluorescence in toxin protease inhibitor counterscreen; fluorescence intensity (concentration not given with the values); actives 3.1% (n = 360,000); compound autofluorescence counterscreen, microsphere flow cytometry; active compounds read high; in the data active means fluorescence intensity above about 16000; inconclusive means no clear call, values can overlap the other calls
BoNT-F LC inh – BoNT F light chain protease inhibition | Multiplex microsphere protease cleavage assay, flow cytometry | inhibition, % at 10 µM | AID 588497 | actives 0.22% (n = 360,000); in the data active means inhibition above about 35%, passing the limit was not always enough; inconclusive means no clear call, values can overlap the other calls
BoNT A protease – blocks Botulinum neurotoxin A light chain protease; multiplex microsphere protease substrate cleavage, flow cytometry; inhibition, % at 10 µM; actives 0.17% (n = 360,000)
Each line names hits and unclear results; the compound was inactive in the other large screens. The list is not random: actives were taken first. Their share in the collection is about 3.5%. Unless noted, no stated cut-off is given here; in the data, active means inhibition above about 30%; inconclusive means no clear call, values can overlap the other calls; inactive means below that.

COC(=O)CN(C)C1CC(=O)N(c2ccc(Cl)cc2)C1=O (stereo not drawn)	Autofluor counter 22599
Cc1nc(-c2ccccn2)nc(SCC(=O)c2ccccc2)c1Cl	none
C=CCN=C(NC#N)SCC(=O)NCc1ccccc1	none
COCCCNC(=O)c1c(N)n(-c2cccc(S(N)(=O)=O)c2)c2nc3ccccc3nc12	none
CN(C)c1nc(-c2cccnc2)nc(-c2ccccc2)c1C#N	none
COc1ccc(C(=O)N2CCCC(c3nc(-c4ccc(OC)c(OC)c4)no3)C2)c(OC)c1 (stereo not drawn)	Autofluor counter 20939
O=C(NCc1ccccn1)C1CCN(Cc2cnn(-c3ccccc3)c2-n2cccc2)CC1	Autofluor counter 22540
COc1ccc(C(=O)Nc2ccc(C)cn2)c(OC)c1	Autofluor counter 21063
COc1ccc(NC(=O)CC2C(=O)N(c3ccc(F)cc3)C(=S)N2NC(=O)c2ccc(Cl)cc2)cc1 (stereo not drawn)	none
O=C(NCCc1ccccc1)c1cc(S(=O)(=O)N2CCCC2)ccc1F	none
COc1ccc(C)cc1S(=O)(=O)N(CC(=O)NCc1ccc(Cl)cc1)Cc1ccccc1	Autofluor counter 22998
O=C(Nc1ccc(Oc2cccnc2)cc1)C1CCN(Cc2cc(Cl)ccc2O)CC1	none
COc1ccc(-n2c(=O)cc(N3CCN(c4ccccc4OC)CC3)[nH]c2=O)cc1	none
Cc1cccc(C)c1NC(=O)C1CCCN1S(=O)(=O)c1ccccc1 (stereo not drawn)	none
COc1ccccc1-c1noc(-c2ccccc2C(=O)Nc2cccnc2)n1	Autofluor counter 22521
CCOC(=O)c1cc(-c2cccc(O)c2)oc1C	none
CN(Cc1ccccc1)C(=O)CSc1nc2ccccc2c(=O)n1Cc1ccco1	none
CCOC(=O)c1nnn(-c2nonc2N)c1-c1ccc(C)cc1	none
O=C(CSc1nc2ccccc2c(=O)n1CC1CCCO1)NCC1CCCO1 (stereo not drawn)	Autofluor counter 17453, BoNT A protease inconclusive
O=C(OCC(=O)N1CCN(c2ccc(F)cc2)CC1)c1cnc2ccccc2n1	none
Cc1sc2ncnc(NCCCN3CCCC3=O)c2c1C	none
CCOc1ccc(C(=O)NC(C)(C)CC)cc1	none
CCc1nc2ccc(C(=O)N3CCCC(C(N)=O)C3)cn2c1N(C=O)CC (stereo not drawn)	none
Cn1cc(-c2nnnn2-c2ccc(Cl)cc2)c(C(F)(F)F)n1	Autofluor counter 23367
O=C(CCNS(=O)(=O)c1ccc(Cl)cc1)NCc1ccccn1	Autofluor counter 17910
COc1cc(C(=O)N2CC(C)OC(C)C2)c([N+](=O)[O-])cc1OC (stereo not drawn)	Autofluor counter 18981
Cc1ccccc1-n1c(SCC(=O)N2CCOCC2)nc(O)cc1=O	Autofluor counter 21580, BoNT A protease inconclusive
CCOc1ccc2[nH]c(=O)c(CN(CC3COCCO3)C(=O)c3ccc(C)cc3)cc2c1 (stereo not drawn)	none
CCN(CC)S(=O)(=O)c1ccc(C(=O)/C=C/c2ccc(-c3ccc([N+](=O)[O-])cc3)o2)cc1	Anthrax LF inh2 48, BoNT A protease 79
CC(C)n1nnnc1C1c2ccccc2C(=O)N1CCCn1ccnc1 (stereo not drawn)	none
c1ccc(-c2nc3ccccc3nc2-c2ccccn2)nc1	Autofluor counter 22188
COc1ccc(NC(=O)CN2CCN(CC(=O)Nc3ccccc3OC)CC2)c(OC)c1	none
Clc1ccc2oc(-c3cccnc3NCc3ccccc3)nc2c1	Autofluor counter 19024
O=C(Nc1ccncc1)c1ccc(NS(=O)(=O)c2ccc3[nH]c(=O)[nH]c3c2)cc1	none
Cc1c(NC(=O)c2ccccc2N)cccc1C(=O)O	Autofluor counter 20340
CCNC(=O)COC(=O)C1CCC(=O)N(c2ccc(OC)cc2)C1c1ccc(OC)cc1 (stereo not drawn)	Autofluor counter 21386
COc1ccc(-c2ccc3c(c2)S(=O)(=O)c2cccc(C(=O)NCc4cc(C)oc4C(F)(F)F)c2C3=O)cc1OC	none
CC(C)/C=C/CN1CCCC(N2CCN(c3cccc(Cl)c3)CC2)C1 (stereo not drawn)	BoNT-F LC inh inconclusive, BoNT A protease inconclusive
COc1ccc(C2N=C(Nc3ccc(C)cc3)Nc3nc(C)cc(=O)n32)cc1 (stereo not drawn)	none
COC(=O)CNC(=O)CNC(=O)Nc1ccccc1	Autofluor counter 19345, BoNT A protease inconclusive
Nc1cc(N)nc(SCC(=O)NCC2CCCO2)n1 (stereo not drawn)	Autofluor counter 20538, BoNT A protease inconclusive
CC(C)Nc1ncnc2c1ncn2[C@H]1CN(Cc2ccc(Cl)cc2)C[C@@H](CO)O1	none
Cc1ccc(N=Cc2nc(/C=C/c3cccc([N+](=O)[O-])c3)oc2O)cc1	Autofluor counter 22530, BoNT A protease inconclusive
Cn1cnnc1SCC(=O)NCCC(c1ccccc1)c1ccccc1	none
CC(C)/C=C1\CC/C(=C\c2ccc(N(C)C)cc2)C1=O	BoNT A protease 34
Cc1ccccc1-c1nc(CS(=O)CC(=O)NCCN2CCN(Cc3ccccc3)CC2)c(C)o1 (stereo not drawn)	Autofluor counter 21943, BoNT A protease inconclusive
COc1ccc([N+](=O)[O-])cc1NC(=O)COC(=O)c1ccccn1	none
COCCn1c(SCC(=O)NCCc2ccccc2)nnc1-c1ccco1	Autofluor counter 17231
Cc1ccc(CNC(=O)CSc2nc3ccccc3c(=O)n2CC2CCCO2)cc1 (stereo not drawn)	none
O=C(C[n+]1cnn(CC(=O)c2ccc(Cl)cc2Cl)c1)c1ccc([N+](=O)[O-])cc1	none
CCn1c(=O)n(CCc2ccccc2)c(=O)c2c3c(sc21)CCCC3	Autofluor counter 22638
CCCc1cc(C(N)=O)c(NC(=O)c2ccoc2C)s1	Autofluor counter 23003
Cc1ccc(-n2c(Cc3ccccc3)nnc2SCC(=O)NNC(=O)Cc2ccccc2)cc1	Autofluor counter 16282
Nc1ncnc(Nc2cccc(C(F)(F)F)c2)n1	Autofluor counter 17187, BoNT A protease inconclusive
Cn1c(=O)c2c(ncn2CC(O)CO)n(C)c1=O (stereo not drawn)	none
CC1(C)CC(=O)C(C2C3=C(CC(C)(C)CC3=O)Oc3ccccc32)=C(O)C1 (stereo not drawn)	none
Cc1ccc(NC(=O)C2CCN(S(=O)(=O)c3ccc4c(c3)OCCCO4)CC2)nc1	none
Cc1csc2nc(O)c(C(=O)NC3CCCCCC3)c(=O)n12	Autofluor counter 18119
Cc1cccc(/C(N)=N/OC(=O)CCc2ccccc2)c1	none
CC(=O)Nc1ccc(NC(=O)C/C(C)=N/NC(=O)c2cccc3ccccc23)cc1	none
CSc1ccc(NC(=O)N2CCN(c3nc4ccccc4s3)CC2)cc1	Autofluor counter 21539, BoNT A protease inconclusive
COCCCn1c(SCC(=O)N2CCCC(C)C2)nnc1-c1ccco1 (stereo not drawn)	Autofluor counter 21046
CC(=O)NCCn1c(SCC(=O)NCC2CCCO2)nc2ccccc2c1=O (stereo not drawn)	Autofluor counter 22103
CCCc1cc(C(N)=O)c(NC(=O)c2cc(C)on2)s1	Autofluor counter 16687, BoNT A protease inconclusive
COc1ccc(C(=O)Nn2cnnc2)cc1OC	none
Cc1cccc(-c2ocnc2C(=O)Nc2ncc(C)s2)c1	none
CN(C)CCNc1oc(-c2cccc(Cl)c2)nc1C#N	Autofluor counter 20990
COc1ccccc1NC(=O)COC(=O)CCn1c(C)csc1=O	Autofluor counter inconclusive, BoNT-F LC inh inconclusive
O=C1CCC(C(=O)Nc2ccccc2)N1 (stereo not drawn)	none
COCCN(CCOC)C(=O)CC(=O)N(CCOC)CCOC	Autofluor counter 19259
COc1ccc(C(=O)N/C=C/n2cnc3cc(C(F)(F)F)ccc32)cc1	none
O=C(CSc1nnc(-c2ccccc2)o1)N1CCc2ccccc2C1	none
COc1cc2[nH]c(=O)n(CCCCCC(=O)N3CCN(c4ccccc4)CC3)c(=O)c2cc1OC	Autofluor counter 19560
CCCN(CC1CCCO1)C(=O)CCc1nnc(CCc2ccc(OC)cc2)o1 (stereo not drawn)	none
Cc1cc(C)c2nc(SCCc3ccccc3)nc(C)c2c1	none
CCOCCCNC(=O)C1CCCN(S(=O)(=O)c2ccc(-n3cnnn3)cc2)C1 (stereo not drawn)	none
O=C(CSc1nnc(-c2cnccn2)n1Cc1ccco1)c1ccccc1	Autofluor counter 17135
CC(C)=CCSc1nnc([C@@H](NC(=O)OC(C)(C)C)C(C)C)o1	Autofluor counter 22591, BoNT A protease inconclusive

Source: PubChem
